Measurements taken from PubChem BioAssay (NCATS).
Results filed as inconclusive are left out. Active and inactive are the calls of the source. Calls come from the whole dose curve; as a rule, active = well fitted inhibition curve with a large enough effect; inconclusive = small, poorly fitted or top-dose-only effect; inactive = flat fitted curve, though single readings scatter.

Assays:
Assay in all cases: qHTS profiling for inhibitors of Plasmodium falciparum proliferation (AID 504749); note: nearly all actives have a fitted effect of over 60% in size
Conditions in all cases: P. falciparum in erythrocytes, SYBR Green DNA, 72 h; series mostly up to 28.7 µM
ATS95 = test system: ATS95
Outline: (§1)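 Infected RBCs, 0.3% parasitemia/2.5% Hct final; cpd 72 h, 37 C, 5% CO2; lysis buffer with saponin/triton/SYBR Green I, o/n RT dark; FI 485/535; norm. to artemisinin (0.29 uM) and DMSO.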

C2A = test system: C2A
Outline: as §1

CP185 = test system: CP185
Outline: as §1

CP215 = test system: CP215
Outline: as §1

CP237 = test system: CP237
Outline: as §1

CP250 = test system: CP250
Outline: as §1

CP252 = test system: CP252
Outline: as §1

CP256 = test system: CP256
Outline: as §1

CP262 = test system: CP262
Outline: as §1

CP265 = test system: CP265
Outline: as §1

CP268 = test system: CP268
Outline: as §1

CP305 = test system: CP305
Outline: as §1

CP315 = test system: CP315
Outline: as §1

CP325 = test system: CP325
Outline: as §1

CP329 = test system: CP329
Outline: as §1

CP335 = test system: CP335
Outline: as §1

DIV30 = test system: DIV30
Outline: as §1

JCK = test system: JCK
Outline: as §1

PC26 = test system: PC26
Outline: as §1

SC27B = test system: SC27B
Outline: as §1

Measured: Potency

C[N+](C)(C)CC(=O)[O-]
inactive: all assays above
